# Measured values reported in the supplement of paper PMC10105736.
# A number with no mark means an inactive call.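 The calls were made as follows: active = MAPPIT score above the 99th percentile of random reference set scores in the same batch; inactive = at or below it.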
# B1: RasGAP1 (protein)
# chain: MLLKKKRYMFDERDDNNINSPVAVEPSSNNNKMADTREVRIEEQLKVKIGEAKNLSSRNAANTSCSTQGTRDVYCTIALDQEEICRTPTIERTLTPFFGEEHQFKIPRRFRYLTIYLWDRDMKQDKPIGKIAIKREELHMYNHKDHWFSLRPVDQDSEVQGMVNVEVAFTEAQQTQSLSEGIDLGQHTLRHHQNLPHHSHQQRAHLNDYKENSELSNIQRASAAAASSSSAAMTLKTRAAGLFGHVHHPPSQTQHFPIINTTSTSSDQLSNWKSHGRFVGVTIKVPACVDLAKKQGTCDPFVVCTAHYSNKHQVTRRTKQRKKTVDPEFDEAMYFDLHIDADAGSTNTTGSNKSAGSLESSANKGYSIYPVGGADLVEIVVSVWHDAHGAMSDKVFLGEVRLPMLNKQEQQAVNPSAWYYLQPRSMTHSSRSLNATPRSCATPPGTRLSVDSTIGSLRLNLNYTADHVFPLATYDDLMNLLLESVDQRPITVSAVSILGELVSGKTEVAQPLVRLFTHTERIAPIIKALADHEISHLTDPTTIFRGNTLVSKMMDEAMRLSGLHYLHQTLRPVLSQIVAEKKPCEIDPSKIKDRSAVDTNLHNLQDYVERVFEAITKSADRCPKVLCQIFHDLRECAGEHFPSNREVRYSVVSGFIFLRFFAPAILGPKLFDLTTERLDAQTSRTLTLISKTIQSLGNLVSSRSSQQTCKEEFTVELYKKFCTEQHVDAVKHFLEVISTPSHASSSVHPAAAAATPLEPVLLKEGLMTKYPTSRKRFGRQFKQRHFRLTTHSLSYAKSKGKQPICDIPLQEIASVEQLKDKSFKMQNCFKIVHNDRSLIVQTTNCVEEREWFDLLHKICLMNSIRMQYFHPSAFVSGFYSCCGRSDENSPGCKKVLDKTMDYFQMDLVTALDPALDLQRIHTLIMSNMSVLESLLDPLTYHQSLSQTQHQQHNPLVPLATDLQKHSPQAFAEFKRTIEKLREKAYAIDRDHRDYKQGITRQLKYGSRQAPIGDDNYWHMMRAAGQLNQQHHQQQQHQQQQQQQQQQQLQQFQPQPVLPQMQNVRAYPYQPATSNMNAYCLHNMQYQQQRLPFHQQQQQHHQQLQQQQSQFQPLRSHQLQRHNNNLNNNNCGNGSSSSPSSTTSSVVAAPPSTTSSSQPAPPIY
# B2: crn (protein)
# chain: MERPQKMPKVAKVKNKAPAEVQITAEQLLREAKERDLEILPPPPKQKISDPAELADYQQRKRKTFEDNLRKNRMVVSHWIKYAQWEEQQQEIQRARSIWERALDNEHRNVTLWLKYAEMEMKNKQVNHARNLWDRAVTIMPRVNQFWYKYTYMEEMLENVAGARQVFERWMEWQPEEQAWQTYVNFELRYKEIDRAREIYERFVYVHPDVKNWIKFARFEESHGFIHGSRRVFERAVEFFGDDYIEERLFIAFARFEEGQKEHDRARIIYKYALDHLPKDRTQELFKAYTKHEKKYGDRAGIEDVIVSKRKYQYEQEVAANPTNYDAWFDYLRLIEAEGDRDQIRETYERAISNVPPANEKNFWRRYIYLWINYALYEELEAEDAERTRQIYKTCLELIPHKQFTFSKLWLLYAQFEIRCKELQRARKALGLAIGMCPRDKLFRGYIDLEIQLREFERCRMLYEKFLEFGPENCVTWMKFAELENLLGDTDRARAIFELAVQQPRLDMPELLWKAYIDFEVALGETELARQLYERLLERTQHVKVWMSFAKFEMGLSHGDSGPDAELNVQLARRIYERANEMLRQLGDKESRVLLLEAWRDFERDASDSQEMQKVMDKMPRRIKKRQKIVSDNGVEEGWEEVFDYIFPEDEMARPNLKLLAAAKMWKTQKDNTVDDPPATAIASEPEPAADAAPADTTDSGD
# B3: Vha14-1 (protein)
# chain: MALHSAIKGKLISVIGDEDTCVGFLLGGVGEINKNRHPNFMVVDKNTAVSELEDCFKRFLKRDDIDIILINQNCAELIRHVIDAHTSPVPAVLEIPSKDHPYDASKDSILRRARGMFNPEDLVR
# B4: tap (protein)
# chain: MAACYNAYSAGSQSFEFDEDDDDASFDSGYEKSFETEAQLSSRRRLDFGTPPTPAIPQPYSGGTWDAVPLSSPPAGFVGLLDTSSNHSTRSGRTLVEHLNSRATNGVFDPPLTSTPVKSPEDPNAPRPKRKYAVGKNRVTRSRSPTQVVKIKRFRRMKANDRERNRMHNLNDALEKLRVTLPSLPEETKLTKIEILRFAHNYIFALEQVLESGGSINLDLEKLQNFTLSGERITKELFDALFVNPQPYPLFGRMFPYGQGMAPLAQHQTAPASHAEQPPAMGGFQHGMDYPQQPPGFDFTGSMRFYHQQQQQPHQPHHLQPNPQQESSPQQFSQEKYDLFRGSFDAAANLHSTNLDSGIHQQSSFYSQTPPWKDYPEDQAHVHPVPHQHSYKNFAPQV
# B5: Bre1 (protein)
# chain: MSKRSADDATGSSCLVAAAAAGQPPIKKVHFEPHLIGPVSTLEEMDIKVLEFQNKKLAQRIEQRMRTEAELRHRIEQLEKRQTQDDAVLNVVNRYWNQLNEDIRVLLQRFDAETADELENRNENEVTTSFLAQLSTWDKEELDEKLANRVQVSKRAVAKIVQVIDRLMQRNEKITHVLKGDSLASAGSGSGAGAGGEEEQQQASGDAETTTSSAGVHALEETLKQTHIEIMSENHKLQNLNTSLHEKFHTMSLKMKEYQDAHTAKETENAELKNQIDELQYDLEKIHCRNDKLENHLAEAIEKLKAYHQIYGDPNKSTNSAKTPTTTGSGGATTSVNSQLLEELQKELEEYRELANNRLQELDKLHATHRETLKEVEKLKMDIRQLPESVIVETTEYKCLQSQFSVLYNESMQIKTMLDETRNQLQTSKNQHLRQIEVMESEELIAQKKVRSEMIQMEDVLALIRKEYETLRIEFEQNMAANEQTAPINREMRHLITSLQNHNGQLKGEVQRYKRKYKDTSTDNLKLRQELADALATLEGNKLQAATGAAGEEIKQENSTGVKEENSNNVSASGQTNQTNSGNDTNVAIKEENHISAEDEADDEASGKDVKDGIKQEKLSSGDAAAAEKKDSPGPGNSTSSATNSVPVKNEKDSKDGVKGKDVKAVESETVRDLKAQLKKALNDQKEMKLLLDMYKGVSKDQRDKVQLMATEKKLRSEIEELRQQLKKLQESKREERKKLADEEALRKIKQLEEQKYELQKQMANHKPTDNSWGSGAPGTANYTRPFVGSHEEEALLNEMEVTGQAFEDMQEQNSRLIQQLREKDDANFKLMSERIKANQLHKLLREEKTVLEDQMATATTQIEAMHIVLRKLEEKERSLQATVASIEKELMLRQQAMEMHKRKAIESAQSAADLKLHLEKYHAQMKEAQQVVAEKTSSLEAEAYKTKRLQEELAQFKRKAERMKKMEMSGTTIDEVMIEEIREYKETLTCPSCKVKRKDAVLSKCFHVFCYDCLRTRYETRQRKCPKCNCAFGANDYHRLYLQ
# B6: bol (protein)
# chain: MHKIAAAPPPSATPGGGLETPLAAPKYGTLIPNRIFVGGISGDTTEADLTRVFSAYGTVKSTKIIVDRAGVSKGYGFVTFETEQEAQRLQADGECVVLRDRKLNIAPAIKKQPNPLQSIVATNGAVYYTTTPPAPISNIPMDQFAAAVYPPAAGVPAIYPPSAMQYQPFYQYYSVPMNVPTIWPQNYQENHSPLLHSPTSNPHSPHSQSHPQSPCWSIEDLRDTLPRV
# B7: Tollo (protein)
# chain: MLATTHMLYVLIATCVIPIFGAALSKTVLYQAPDECRWSGGGEHDITLVCHLRTINSELENTNFSVIQPQNTVRLRLECNDALFFQSSLSPDSFRSLVELRDLTIEYCKLGNLTDGSFRGLQELRNLTIRTHNGDWSTMSLEMASNSFVEFRQLERLDLSLNNIWLIPDGMVCPLKSLQHLNASYNKIQDISNFYFSASLSSRKARVCGSTLQSLDLSANKMVSLPTAMLSALGRLTHLNMAKNSMSFLADRAFEGLLSLRVVDLSANRLTSLPPELFAETKQLQEIYLRNNSINVLAPGIFGELAELLVLDLASNELNSQWINAATFVGLKRLMMLDLSANKISRLEAHIFRPLASLQILKLEDNYIDQLPGGIFADLTNLHTLILSRNRISVIEQRTLQGLKNLLVLSLDFNRISRMDQRSLVNCSQLQDLHLNDNKLQAVPEALAHVQLLKTLDVGENMISQIENTSITQLESLYGLRMTENSLTHIRRGVFDRMSSLQILNLSQNKLKSIEAGSLQRNSQLQAIRLDGNQLKSIAGLFTELPNLVWLNISGNRLEKFDYSHIPIGLQWLDVRANRITQLGNYFEIESELSLSTFDASYNLLTEITASSIPNSVEVLYLNDNQISKIQPYTFFKKPNLTRVDLVRNRLTTLEPNALRLSPIAEDREIPEFYIGHNAYECDCNLDWLQKVNRESRTQPQLMDLDQIHCRLAYARGSSHVSLIEAKSDDFLCKYASHCFALCHCCDFQACDCKMECPDRCSCYHDQSWTSNVVDCSRASYEQTLPSHIPMDSTQLYLDGNNFRELQSHAFIGRKRLKVLHLNHSRIEVLHNRTFYGLLELEVLQLQSNQLKALNGNEFQGLDNLQELYLQHNAIATIDTLTFTHLYHLKILRLDHNAITSFAVWNFLPSYLNELRLASNPWTCSCEFIDKLRDYINRHEYVVDKLKMKCDVISGNSTQQMVIYPGSGEPASLPVVQCSQTLPLGLDNNFNYAEQAGGENASNATSTKMILNQPPKLDYIPILVAILTAFIFVMICISLVFIFRQEMRVWCHSRFGVRLFYNAQKDVDKNEREKLFDAFVSYSSKDELFVNEELAPMLEMGEHRYKLCLHQRDFPVGGYLPETIVQAIDSSRRTIMVVSENFIKSEWCRFEFKSAHQSVLRDRRRRLIVIVLGEVPQKELDPDLRLYLKTNTYLQWGDKLFWQKLRFALPDVSSSQRSNVAGQSCHVPINHASYHHHHHVHQQAMPLPHSVHHHQQQFMLPPPPQQPGSFRRQPSLHQQQQQQQQIRGNNNTTQQQQQQQAALLMGGGSVGGPAPQMIPLAGGIQQQSLPLPPNQQPTPASRNLHM
# B8: sgg (protein)
# chain: MSGRPRTSSFAEGNKQSPSLVLGGVKTCSRDGSKITTVVATPGQGTDRVQEVSYTDTKVIGNGSFGVVFQAKLCDTGELVAIKKVLQDRRFKNRELQIMRKLEHCNIVKLLYFFYSSGEKRDEVFLNLVLEYIPETVYKVARQYAKTKQTIPINFIRLYMYQLFRSLAYIHSLGICHRDIKPQNLLLDPETAVLKLCDFGSAKQLLHGEPNVSYICSRYYRAPELIFGAINYTTKIDVWSAGCVLAELLLGQPIFPGDSGVDQLVEVIKVLGTPTREQIREMNPNYTEFKFPQIKSHPWQKVFRIRTPTEAINLVSLLLEYTPSARITPLKACAHPFFDELRMEGNHTLPNGRDMPPLFNFTEHELSIQPSLVPQLLPKHLQNASGPGGNRPSAGGAASIAASGSTSVSSTGSGASVEGSAQPQSQGTAAAAGSGSGGATAGTGGASAGGPGSGNNSSSGGASGAPSAVAAGGANAAVAGGAGGGGGAGAATAAATATGAIGATNAGGANVTDS
# What was measured:
# Test in all cases: MAPPIT interaction score (arbitrary units); higher = stronger binary interaction signal, active = hit call of the paper
# [1] = target: CG8043; conditions: MAPPIT configuration: N-N; pair source set: DPIM
# [2] = target: CG8128; conditions: MAPPIT configuration: N-N; pair source set: Finley_Y2H
# [3] = target: CG8292; conditions: MAPPIT configuration: N-N; pair source set: Curagen_low_conf
# [4] = target: CG8320; conditions: MAPPIT configuration: N-C; pair source set: screen_4
# [5] = target: CG9040; conditions: MAPPIT configuration: N-N; pair source set: Finley_Y2H
# [6] = target: CG9106; conditions: MAPPIT configuration: N-N; pair source set: screen_2
# [7] = target: CG9133; conditions: MAPPIT configuration: N-N; pair source set: screen_1
# [8] = target: GstT2; conditions: MAPPIT configuration: N-N; pair source set: screen_1
# [9] = target: CG9676; conditions: MAPPIT configuration: N-N; pair source set: RRS
# 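Also: HEK293T cells with Epo stimulation, STAT-responsive firefly luciferase reporter, fold induction versus unstimulated cells divided by the larger fold induction of two negative controls lacking either bait or prey.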
binder,measurement,setting,value
B1,MAPPIT interaction score,[1],0.645
B2,MAPPIT interaction score,[2],2.14
B3,MAPPIT interaction score,[3],-0.0476
B4,MAPPIT interaction score,[4],-0.175
B5,MAPPIT interaction score,[5],-0.0702
B6,MAPPIT interaction score,[6],3.9 (active)
B7,MAPPIT interaction score,[7],1.51
same,MAPPIT interaction score,[8],2.34
B8,MAPPIT interaction score,[9],0.279
